Results on eleven compounds are retold here after PubChem BioAssay (Tox21).

Test [1] can be described thus: qHTS assay to identify aromatase inhibitors - cell viability counter screen (AID 743084).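 Note: cells stimulated with testosterone during compound exposure; nearly all actives have a fitted effect of over 55% in size.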 Note: potency is the fitted concentration of half-maximal effect. A general note: Quantitative high-throughput screening tests each substance at several concentrations.
Test [2] addresses Aryl hydrocarbon receptor (Homo sapiens) (UniProt P35869). The test can be described thus: qHTS assay to identify small molecule that activate the aryl hydrocarbon receptor (AhR) signaling pathway (AID 743085).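 For activation: HG2L7.5c1 human HepG2 liver cells with stably integrated DRE-driven firefly reporter; series mostly up to about 70 µM.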 Note: nearly all actives have a fitted effect of over 15% in size. Note: potency is the fitted concentration of half-maximal effect. In short, it runs like this:
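Steps: seed HepG2-AhR-luc cells; allow 5 h at 37C; pin-transfer test compound or vehicle; incubate 24 h at 37C; add viability dye (30 min, 37C) and read fluorescence; add luciferase substrate (30 min, RT) and read luminescence.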

A short description of test [3]: qHTS assay to identify small molecule that activate the aryl hydrocarbon receptor (AhR) signaling pathway - cell viability counter screen (AID 743086).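 Note: HepG2 liver cells carrying the AhR DRE luciferase reporter; series mostly up to about 70 µM; nearly all actives have a fitted effect of over 45% in size.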 Summed up:
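HepG2-AhR-luc (HG2L7.5c1) cells, 4000/well, were preincubated 5 h at 37C, exposed to compound in qHTS format for 24 hr at 37C, then given CellTiter-Fluor for 30 min; viability was read as fluorescence in the reporter wells.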

Test [4] concerns the target Peroxisome proliferator-activated receptor gamma (Homo sapiens) (UniProt P37231). Put plainly: qHTS assay to identify small molecule agonists of the peroxisome proliferator-activated receptor gamma (PPARg) signaling pathway (AID 743094; active = well fitted activation curve with a large enough effect in the signal ratio in the repeat runs, not every such curve was filed as active; the % refers to the signal ratio). Summed up: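 Agonism was assessed in a beta-lactamase reporter system, HEK293H cells with a stably integrated UAS-bla construct under PPARg control; the 17 h treatment at 37C preceded a 1 h room-temperature FRET substrate read.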

Test [5] has the same target. Put plainly: qHTS assay to identify small molecule antagonists of the peroxisome proliferator-activated receptor gamma (PPARg) signaling pathway (AID 743191; calls by dose curve; note: series mostly up to about 63 µM; nearly all actives have a fitted effect of over 30% in size). In short, it runs like this: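 GeneBLAzer PPARg UAS-bla HEK293H cells carrying a UAS-driven beta-lactamase reporter were plated at 3000 cells/well, preincubated 5 h at 37C, then given compound for 17 h at 37C; LiveBLAzer B/G FRET substrate was read after 1 h at room temperature.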

The nature of test [6]: qHTS assay for small molecule agonists of the antioxidant response element (ARE) signaling pathway (AID 743202; active = well fitted activation curve with a large enough effect in the signal ratio in the repeat runs, not every such curve was filed as active; the % refers to the signal ratio). Summed up:
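Following a 16 h, 37 C exposure of reporter HepG2 cells (ARE-driven beta-lactamase, 2,000 cells/well) to compounds, FRET substrate was applied for 2 h at room temperature and fluorescence intensity recorded.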

Test [7] is described as follows: qHTS assay for small molecule agonists of the antioxidant response element (ARE) signaling pathway - cell viability counter screen (AID 743203; calls by dose curve; note: nearly all actives have a fitted effect of over 55% in size; note: potency is the fitted concentration of half-maximal effect). In short, it runs like this:
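ATP content via CellTiter-Glo luminescence served as the viability measure. Cells: ARE-bla HepG2, 2,000 per well. Exposure: 16 hrs, 37C/5% CO2.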

Test [8] in a line: qHTS assay for small molecule activators of the heat shock response signaling pathway - cell viability counter screen (AID 743209). Note: nearly all actives have a fitted effect of over 50% in size. Note: potency is the fitted concentration of half-maximal effect. In short, it runs like this:
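Compounds dissolved in DMSO were added to overnight-plated HSE-bla HeLa cells and left 5 h at 37 C. Cell viability was quantified by luminescence using CellTiter-Glo.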

The nature of test [9]: qHTS assay for small molecule activators of the heat shock response signaling pathway (AID 743210; active = well fitted activation curve with a large enough effect in the signal ratio in the repeat runs, with a control signal flat, not every such curve was filed as active; the % refers to the signal ratio; note: potency is the fitted concentration of half-maximal effect; for activation: series mostly up to about 63 µM). In short, it runs like this: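 Heat shock element–beta-lactamase HeLa reporter cells; qHTS with compounds for 5 h at 37 C; detection by FRET substrate fluorescence after 2.5 h at RT.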
Test [10] can be described thus: qHTS assay to identify small molecule agonists of the peroxisome proliferator-activated receptor delta (PPARd) signaling pathway - cell viability counter screen (AID 743211). Note: nearly all actives have a fitted effect of over 55% in size. Note: potency is the fitted concentration of half-maximal effect. In short, it runs like this: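 Viability of GeneBLAzer PPARd UAS-bla HEK293H cells was assessed after 17 h compound incubation at 37C, using CellTiter-Glo reagent added after the reporter read and luminescence recorded 30 min later.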

In test [11] the target is Peroxisome proliferator-activated receptor delta (Homo sapiens) (UniProt Q03181). The test can be described thus: qHTS assay to identify small molecule agonists of the peroxisome proliferator-activated receptor delta (PPARd) signaling pathway (AID 743212; calls by dose curve). Summed up:
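Beta-lactamase reporter read by fluorescence (LiveBLAzer B/G FRET, 2 h, room temperature). Test agents, in DMSO, incubated at 37 C with PPARd-bla HEK293H cells.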

For test [12] the target is unchanged. Put plainly: qHTS assay to identify small molecule antagonists of the peroxisome proliferator-activated receptor delta (PPARd) signaling pathway (AID 743215; active = well fitted inhibition curve with a large enough effect in the signal ratio in the repeat runs, not every such curve was filed as active; the % refers to the signal ratio;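 note: cells stimulated with agonist L165041 at 300 nM final during compound exposure; series mostly up to about 62 µM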). Summed up: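 Here, a reporter line (HEK293H, beta-lactamase under a UAS) measures PPARd signaling. Compounds are tested against agonist L165041 at 300 nM final concentration over 17 h at 37 C, with fluorescence read after substrate.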

In test [13] the target is Bile acid receptor (Homo sapiens) (UniProt Q96RI1). Put plainly: qHTS assay to identify small molecule antagonists of the farnesoid-X-receptor (FXR) signaling pathway (AID 743217; active = well fitted inhibition curve with a large enough effect in the signal ratio in the repeat runs, not every such curve was filed as active; the % refers to the signal ratio). Summed up:
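Test compounds are pin-transferred onto FXR-bla HEK 293T cells, then chenodeoxycholic acid is added at 50 uM final. After 16 h at 37 °C, LiveBLAzer B/G substrate is applied for 2 h at room temperature and fluorescence read.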

Test [14] has the same target. The test can be described thus: qHTS assay to identify small molecule agonists of the farnesoid-X-receptor (FXR) signaling pathway (AID 743220; active = well fitted activation curve with a large enough effect in the signal ratio in the repeat runs, not every such curve was filed as active; the % refers to the signal ratio). In short, it runs like this: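 FXR-UAS-bla HEK 293T cells carrying a UAS-driven beta-lactamase reporter were plated for 5 h at 37C/5% CO2, then exposed to DMSO-dissolved Tox21 10K compounds for 16 h at 37C. A LiveBLAzer B/G FRET substrate was loaded for 2 h at room temperature before fluorescence reading.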

The nature of test [15]: qHTS assay to identify small molecule antagonists of the farnesoid-X-receptor (FXR) signaling pathway - cell viability counter screen (AID 743221; active = well fitted cell-killing curve with a large enough effect in the repeat runs, not every such curve was filed as active; note: nearly all actives have a fitted effect of over 50% in size; note: potency is the fitted concentration of half-maximal effect). Summed up: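 Quantitative HTS of the Tox21 10K library run in parallel with the beta-lactamase reporter read. HEK 293T cells carrying a UAS-driven bla reporter got compound and 50 uM CDCA (final) for 16 h; ATP-based luminescence followed.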

For test [16], the target named is Vitamin D3 receptor (Homo sapiens) (UniProt P11473). Put plainly: qHTS assay to identify small molecule agonists of the vitamin D receptor (VDR) signaling pathway (AID 743222; calls by dose curve). Summed up:
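Tox21 cell reporter format: VDR-bla line, 16 h compound exposure in 5% CO2 at 37C, then fluorescence intensity after 2 h with LiveBLAzer B/G FRET substrate.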

The target is the same in test [17]. Put plainly: qHTS assay to identify small molecule antagonists of the vitamin D receptor (VDR) signaling pathway (AID 743223; active = well fitted inhibition curve with a large enough effect in the signal ratio in the repeat runs, not every such curve was filed as active; the % refers to the signal ratio). Summed up: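 Fluorescence from LiveBLAzer B/G FRET substrate, read after 2 h at room temperature, reflects beta-lactamase reporter activity in VDR-bla cells treated 16 h at 37C with compounds and agonist 1alpha,25-dihydroxyvitamin D3 (3 nM final).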

The nature of test [18]: qHTS assay to identify small molecule antagonists of the peroxisome proliferator-activated receptor gamma (PPARg) signaling pathway - cell viability counter screen (AID 743194). Note: nearly all actives have a fitted effect of over 55% in size. Note: potency is the fitted concentration of half-maximal effect. Summed up:
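PPARg-UAS-bla HEK293H cells were plated, rested 5 h at 37 C, then treated with compounds plus rosiglitazone (50 nM final) for 17 h at 37 C; viability was then read by CellTiter-Glo luminescence after 30 min at room temperature.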

A short description of test [19]: qHTS assay to identify small molecule antagonists of the peroxisome proliferator-activated receptor delta (PPARd) signaling pathway - cell viability counter screen (AID 743213). Note: nearly all actives have a fitted effect of over 50% in size. Note: potency is the fitted concentration of half-maximal effect. In short, it runs like this: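 PPARd-bla HEK293H cells (3000/well) got compound plus 300 nM L165041 agonist for 17 h at 37 C. Viability in the same wells came from CellTiter-Glo luminescence after 30 min at room temperature.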

Test [20] is described as follows: qHTS assay to identify small molecule agonists of the farnesoid-X-receptor (FXR) signaling pathway - cell viability counter screen (AID 743218). Note: nearly all actives have a fitted effect of over 45% in size. Note: potency is the fitted concentration of half-maximal effect. Summed up: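 Quantitative HTS counter screen measuring ATP-based viability via CellTiter-Glo luminescence in HEK 293T cells carrying a UAS-driven beta-lactamase reporter, after 16 h compound exposure at 37 C.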

Values joined by “and” are separate entries in the source; they are usually repeats but may differ in a detail not shown here. Equal values may be shown once. Inconclusive results are not listed. Some compounds were tested as several samples or in several runs, with calls that do not always agree. Active and inactive are the calls of the source. Unless noted, calls come from the whole dose curve; as a rule, active = well fitted curve in the direction sought with a large enough effect in the repeat runs; inconclusive = weak or mixed curves; inactive = no such curve, though single readings can be large; an effect the other way counts as inactive or inconclusive.
% is set by controls: 0 for no effect and ±100 for the full control effect.

Chain of Peroxisome proliferator-activated receptor gamma (Homo sapiens) (P37231 whole entry, looked up): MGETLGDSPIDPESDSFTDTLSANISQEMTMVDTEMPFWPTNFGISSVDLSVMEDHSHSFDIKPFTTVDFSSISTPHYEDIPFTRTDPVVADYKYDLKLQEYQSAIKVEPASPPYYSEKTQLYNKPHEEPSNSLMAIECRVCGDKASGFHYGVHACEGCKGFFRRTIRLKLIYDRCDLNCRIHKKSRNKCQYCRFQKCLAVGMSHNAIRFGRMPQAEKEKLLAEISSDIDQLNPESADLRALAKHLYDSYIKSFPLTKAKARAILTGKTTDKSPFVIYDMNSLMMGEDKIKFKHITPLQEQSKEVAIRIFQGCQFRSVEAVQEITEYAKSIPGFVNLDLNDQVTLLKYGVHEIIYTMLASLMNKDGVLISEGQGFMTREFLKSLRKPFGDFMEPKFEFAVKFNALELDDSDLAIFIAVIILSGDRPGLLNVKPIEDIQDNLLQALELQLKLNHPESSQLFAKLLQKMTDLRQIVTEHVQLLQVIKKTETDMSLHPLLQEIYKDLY
Chain of Vitamin D3 receptor (Homo sapiens) (P11473 whole entry, looked up): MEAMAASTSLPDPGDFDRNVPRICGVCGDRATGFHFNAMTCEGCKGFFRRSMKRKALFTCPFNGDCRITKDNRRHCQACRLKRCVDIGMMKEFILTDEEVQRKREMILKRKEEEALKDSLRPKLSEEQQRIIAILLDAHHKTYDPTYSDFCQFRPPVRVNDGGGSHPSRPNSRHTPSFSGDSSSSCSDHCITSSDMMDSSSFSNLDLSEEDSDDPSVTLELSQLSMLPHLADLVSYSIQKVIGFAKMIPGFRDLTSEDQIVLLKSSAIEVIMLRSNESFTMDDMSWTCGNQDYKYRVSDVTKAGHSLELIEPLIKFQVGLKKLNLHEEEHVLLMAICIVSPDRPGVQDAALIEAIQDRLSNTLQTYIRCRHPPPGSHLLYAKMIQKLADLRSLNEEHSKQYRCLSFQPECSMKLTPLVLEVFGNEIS
Chain of Bile acid receptor (Homo sapiens) (Q96RI1 whole entry, looked up): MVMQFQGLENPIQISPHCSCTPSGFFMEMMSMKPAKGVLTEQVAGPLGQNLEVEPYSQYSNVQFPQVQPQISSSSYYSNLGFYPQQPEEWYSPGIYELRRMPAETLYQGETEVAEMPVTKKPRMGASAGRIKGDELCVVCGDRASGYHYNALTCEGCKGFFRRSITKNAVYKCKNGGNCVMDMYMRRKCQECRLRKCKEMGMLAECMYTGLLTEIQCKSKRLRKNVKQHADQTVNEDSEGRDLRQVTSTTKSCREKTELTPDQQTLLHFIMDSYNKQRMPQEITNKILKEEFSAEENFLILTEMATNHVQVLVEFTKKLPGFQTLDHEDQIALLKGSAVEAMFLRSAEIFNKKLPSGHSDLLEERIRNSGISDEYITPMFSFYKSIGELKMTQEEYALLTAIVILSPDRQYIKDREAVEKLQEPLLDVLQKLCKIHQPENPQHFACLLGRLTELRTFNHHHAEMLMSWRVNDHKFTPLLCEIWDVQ
Chain of Aryl hydrocarbon receptor (Homo sapiens) (P35869 whole entry, looked up): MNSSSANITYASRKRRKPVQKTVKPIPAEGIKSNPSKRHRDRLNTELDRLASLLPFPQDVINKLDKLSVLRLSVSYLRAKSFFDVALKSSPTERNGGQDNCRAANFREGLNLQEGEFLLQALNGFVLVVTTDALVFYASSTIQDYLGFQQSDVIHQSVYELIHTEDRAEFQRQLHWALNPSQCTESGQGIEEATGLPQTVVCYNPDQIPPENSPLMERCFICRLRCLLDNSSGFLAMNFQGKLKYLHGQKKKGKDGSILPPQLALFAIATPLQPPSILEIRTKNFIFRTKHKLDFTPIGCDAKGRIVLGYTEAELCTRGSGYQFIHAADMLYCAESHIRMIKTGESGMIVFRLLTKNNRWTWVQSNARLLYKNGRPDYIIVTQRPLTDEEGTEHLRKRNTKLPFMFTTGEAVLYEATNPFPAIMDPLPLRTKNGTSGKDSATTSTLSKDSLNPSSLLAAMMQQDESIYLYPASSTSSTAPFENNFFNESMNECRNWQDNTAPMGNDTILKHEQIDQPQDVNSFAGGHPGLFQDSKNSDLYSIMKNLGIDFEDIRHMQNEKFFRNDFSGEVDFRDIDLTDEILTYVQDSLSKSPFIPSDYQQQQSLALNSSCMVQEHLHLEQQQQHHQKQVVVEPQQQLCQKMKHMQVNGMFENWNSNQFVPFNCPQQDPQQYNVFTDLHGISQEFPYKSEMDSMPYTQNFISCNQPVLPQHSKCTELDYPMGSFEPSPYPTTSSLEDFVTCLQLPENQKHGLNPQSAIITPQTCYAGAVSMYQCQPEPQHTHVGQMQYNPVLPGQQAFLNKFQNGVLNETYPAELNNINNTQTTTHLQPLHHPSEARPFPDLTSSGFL
Chain of Peroxisome proliferator-activated receptor delta (Homo sapiens) (Q03181 whole entry, looked up): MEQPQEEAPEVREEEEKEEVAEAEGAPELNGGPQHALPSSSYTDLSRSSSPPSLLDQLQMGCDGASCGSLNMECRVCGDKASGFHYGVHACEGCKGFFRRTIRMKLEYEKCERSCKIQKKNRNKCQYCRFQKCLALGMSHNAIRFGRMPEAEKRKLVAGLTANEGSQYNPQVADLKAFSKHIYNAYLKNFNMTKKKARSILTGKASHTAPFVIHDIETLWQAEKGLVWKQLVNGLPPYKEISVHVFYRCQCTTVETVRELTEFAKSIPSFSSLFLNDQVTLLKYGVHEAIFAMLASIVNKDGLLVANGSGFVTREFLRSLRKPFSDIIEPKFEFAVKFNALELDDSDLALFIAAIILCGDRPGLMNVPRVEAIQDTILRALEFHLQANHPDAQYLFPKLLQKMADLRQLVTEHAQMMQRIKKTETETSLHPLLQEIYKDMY

With `O=C(Oc1ccccc1)Oc1ccccc1`, the Potency result in test [1], in test [2], in test [3], in test [4], in test [5] and in [6] was “inactive” throughout. Besides, the Potency result in test [7], in test [8], in [9], in test [10], in test [11] and in test [12] was “inactive” each time. In addition, the Potency entry in test [13], in [14], in test [15], in test [16] and in [17] was “inactive” each time.
For the compound `CC(C)(C)CC(C)(C)c1ccc(Nc2ccc(C(C)(C)CC(C)(C)C)cc2)cc1`, the activity change, negative = cytotoxicity in test [1] was 3.33% [at 8.47 µM] (inactive); in test [18], -4.03% [at 5.95 µM] (inactive); in [8], 7.93% [at 5.95 µM] (inactive); in test [10] it was -7.52% [at 5.95 µM] (inactive); in test [15], 1.78% [at 5.95 µM] (inactive). In addition, the activation in test [2] is -2.79% [at 8.47 µM] (inactive); in test [4] it was 0.247% [at 7.08 µM] (inactive); in test [6], -4.99% [at 8.36 µM] (inactive); in [9] it was 0.375% [at 5.95 µM] (inactive); in test [11] it was 5.67% [at 5.95 µM] (inactive). For the same compound, the viability change, negative = cytotoxic in test [3] was -11.3% [at 8.47 µM] (inactive); in test [7] it was 7.42% [at 8.36 µM] (inactive); in [19], 2.44% [at 6.26 µM] (inactive); in test [20] it was -9.89% [at 5.95 µM] (inactive). The ratio activity, negative = inhibition in test [12] is -4.33% [at 6.26 µM] (inactive).
As to `NC(=S)NC(N)=S`, the Potency entry in [1], in test [2], in test [3], in test [4], in [5] and in [6] was “inactive” throughout. For the same compound, the Potency entry in test [7], in [8], in test [10], in test [19], in test [20] and in test [15] was “inactive” each time. Besides, the Potency result in [16] and in test [17] was “inactive” in each case. Besides, in [9], the Potency is 34.7 µM (active).
On to `CCOC(=O)NNc1ccc(N(CC)CC(C)O)nn1` (configuration not stated), for which the Potency entry in test [1], in test [2], in test [3], in test [4], in test [5] and in test [6] was “inactive” each time. The Potency entry in test [7], in test [8], in test [9], in test [10], in test [11] and in test [12] was “inactive” in each case. In addition, the Potency entry in test [20], in test [14], in test [15] and in [17] was “inactive” each time.
On to `O=C(O)CCN(C1(C(=O)NO)CCCC1)S(=O)(=O)c1ccc(Oc2ccc(F)cc2)cc1`, for which the Potency result in test [1], in [2], in [3], in test [4], in test [5] and in test [7] was “inactive” in each case. Besides, the Potency result in test [8], in test [9], in [10], in [20] and in [15] was “inactive” in each case.
Turning to `CC(=O)CC(=O)Nc1ccc(S(=O)(=O)O)cc1`, the Potency result in test [1], in [2], in test [3], in test [4], in [5] and in [6] was “inactive” throughout. Moreover, the Potency entry in [7], in test [8], in test [9], in test [10], in test [11] and in [19] was “inactive” each time. In addition, the Potency entry in test [12], in test [20], in test [15], in test [16] and in test [17] was “inactive” each time.
For `CCO[C@@H]1O[C@H](C(COCc2ccccc2)OCc2ccccc2)[C@H](OCc2ccccc2)[C@H]1O` (some centres not stated), the Potency result in test [1], in [2], in test [3], in test [4], in [18] and in test [7] was “inactive” in each case. Further, the Potency entry in test [19] and in test [14] was “inactive” throughout. The Potency in test [20] was 21.1 µM (active); in test [15], 13.3 µM (active).
`C#CC1(O)CC[C@H]2[C@@H]3CCC4=CCCC[C@@H]4[C@H]3CC[C@@]21C` (some centres not stated): the Potency entry in [1] is “inactive and 54.5 µM (active)”; in test [18], 18.8 µM (active); in [7], 61.1 µM (active) and 13.3 µM (active); in [8], 11.9 µM (active); in test [10], 11.9 µM (active); in test [19] it was 26.6 µM (active). For the same compound, the Potency in test [20] is 23.7 µM (active). For the same compound, the Potency result in test [2], in test [3], in test [4], in test [11], in test [14] and in [16] was “inactive” in each case.
`CCCCC(CC)COC(=O)CCCCC(=O)OCc1ccccc1` (configuration not stated): the Potency result in test [1], in [2], in [3], in [4], in test [6] and in test [7] was “inactive” in each case. Besides, the Potency entry in test [8], in test [10], in test [11], in [19], in test [12] and in [20] was “inactive” in each case. Further, the Potency result in test [14], in test [15], in [16] and in test [17] was “inactive” in each case.
Regarding `O=C(O)c1cc(=O)c2ccccc2o1`, the Potency result in test [1], in test [2], in test [3], in test [4], in [6] and in test [7] was “inactive” each time. The Potency entry in [9], in [10], in [11], in test [19], in test [12] and in test [20] was “inactive” throughout. The Potency result in test [15], in test [16] and in test [17] was “inactive” throughout.
As to `CC(C)Cn1cnc2c(N)nc3ccccc3c21`, the Potency result in [1], in test [3], in test [4], in [18], in test [7] and in [8] was “inactive” in each case. Further, the Potency entry in test [9], in [10], in test [11], in test [12], in [13] and in test [20] was “inactive” in each case. In addition, the Potency result in [14], in [15], in test [16] and in [17] was “inactive” in each case. Also, in [2], the Potency was 9.44 µM (active).
